# Compounds with a hit are over-represented: about 3.8% of the library has one in this group of screens.
# GLS inh – qHTS for Inhibitors of Glutaminase (GLS); GLS enzymatic activity, qHTS titration; 410,000 tested, 0.21% active; Glutaminase kidney isoform, mitochondrial (Homo sapiens), O94925; Potency, µM (doses to about 45.5 µM), without a hit: top-dose activity change, negative = inhibition, usual class: inhibitors
#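 Coupled fluorescence readout: glutamate oxidase/HRP/Amplex Red detect glutamate formed by hKGA from L-glutamine (1 mM solution added). Buffer 45 mM KH2PO4 pH 8.2, 0.02% Tween-20; reads at t0 and 30 min RT.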
# Sfp inh – qHTS Assay for Inhibitors of Bacillus subtilis Sfp phosphopantetheinyl transferase (PPTase); 310,000 tested, 3.5% active; AID 1490, 2009; Potency, µM, without a hit: largest response in the series, negative = inhibition, usual class: inhibitors; Biochemical Sfp PPTase activity, qHTS;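 further: the enzyme is Sfp with the accession as filed and its product quenches rhodamine fluorescence; 0% = enzyme reaction without inhibitor and -100% = no enzyme wells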
#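 After 15 min at room temperature with compound, 15 nM Sfp received 5 uM rhodamine-CoA plus 12.5 uM BHQ-2-ybbR (50 mM Hepes pH 7.6, 10 mM MgCl2). Rate came from the fluorescence difference over 30 min, ex 525/em 598 nm.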
# rTrxR1 inhibitor – qHTS Assay for Inhibitors of Mammalian Selenoprotein Thioredoxin Reductase 1 (TrxR1): qHTS; AID 588453, 2011; 390,000 tested, 1% active; recombinant rTrxR1, NADPH fluorescence consumption, selenite substrate; Thioredoxin reductase 1, cytoplasmic (Rattus norvegicus), O89049; Potency, µM (highest dose often 114 µM), without a hit: at the highest dose activity change, negative = inhibition, most hits filed as inhibitors; further: nearly all actives have a fitted effect of over 65% in size
# Target sequence (O89049 whole entry, looked up): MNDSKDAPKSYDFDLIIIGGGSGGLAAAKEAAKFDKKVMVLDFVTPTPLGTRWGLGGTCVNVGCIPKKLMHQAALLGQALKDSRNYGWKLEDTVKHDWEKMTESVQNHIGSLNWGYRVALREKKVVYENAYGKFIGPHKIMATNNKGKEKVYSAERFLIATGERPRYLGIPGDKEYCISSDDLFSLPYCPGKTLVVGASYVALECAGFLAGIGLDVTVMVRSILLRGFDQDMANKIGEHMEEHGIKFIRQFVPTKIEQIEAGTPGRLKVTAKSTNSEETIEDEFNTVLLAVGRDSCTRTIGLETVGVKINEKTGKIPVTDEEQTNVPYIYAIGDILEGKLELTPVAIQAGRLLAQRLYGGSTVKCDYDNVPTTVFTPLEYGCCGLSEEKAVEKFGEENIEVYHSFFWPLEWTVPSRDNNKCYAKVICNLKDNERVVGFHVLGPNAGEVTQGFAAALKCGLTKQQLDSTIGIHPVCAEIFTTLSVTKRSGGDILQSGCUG
#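 Rat TrxR1 (90 nM in the dispensed reagent) was pre-reduced with 400 uM NADPH for 5 min at room temperature, then incubated with compound for 15 min. After 400 uM selenite was added, NADPH fluorescence (Ex 340/Em 450 nm) was followed for 8 min.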
# TrxR1 substrate – qHTS Assay for Substrates of Mammalian Selenoprotein Thioredoxin Reductase 1 (TrxR1): qHTS. Thioredoxin reductase 1, cytoplasmic (Rattus norvegicus), O89049. purified TrxR1 substrate turnover, NADPH consumption readout. Potency, µM (series often up to 114 µM), for the others: at the top dose activity change, negative = substrate turnover. 390,000 tested, 0.01% active; further: nearly all actives have a fitted effect of over 50% in size
#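 Rat TrxR1, dispensed at 90 nM, was prereduced with 400 uM NADPH (final) for 5 min at ~22 deg C, then incubated with compound 15 min before 400 uM selenite. A first-read NADPH fluorescence drop versus no-compound background flagged substrates.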
# GCN5L2 inh – qHTS Assay for Inhibitors of GCN5L2 | Histone acetyltransferase KAT2A (Homo sapiens), Q92830 | GCN5L2 HAT assay, ThioGlo1 CoA-SH fluorescence | Potency, µM (titrated, usually from 58.9 µM), inactives show at the highest dose activity change, negative = inhibition, usual class: inhibitors | 390,000 tested, 0.21% active | AID 504327, 2011
#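 Preincubate 20nM GCN5L2 with compound 15 min, RT → add 50uM ThioGlo1 + 75uM H3(1-25) + 70uM acetyl-CoA → read fluorescence 0 and 20 min. Primary qHTS; fluorescent artifacts likely.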
# VDR inhibitor – Inhibitors of the vitamin D receptor (VDR): qHTS | Vitamin D3 receptor (Homo sapiens), P11473 | VDR-SRC2-3 peptide fluorescence polarization, 2 h | Potency, µM, for the others: max response, negative = inhibition, actives largely listed as inhibitors | 400,000 tested, 0.93% active
#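 Compounds are added to VDR with labelled SRC2-3 coactivator peptide and held 2 h at room temperature. Inhibition of the VDR–peptide interaction is then read as a change in fluorescence polarization.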
# Numbers without * were called inactive; i = inactive; ? = inconclusive; / = no result shown; ! = not confirmed by another sample; [ ] = another dose, or the depositor's remark. The call rests on the fitted dose curve; in most records, active means well fitted curve in the direction sought with a large enough effect; inconclusive means small, poorly fitted or top-dose-only effect, or another doubt; inactive means no such curve, though single readings can be large; an effect the other way counts as inactive or inconclusive. Unless noted, on the % scale 0 is the no-effect control and ±100 the full control effect; potency means the concentration at half of the fitted maximal effect.
SMILES,GLS inh,Sfp inh,rTrxR1 inhibitor,TrxR1 substrate,GCN5L2 inh,VDR inhibitor
CCN1CCC2(CC1)C(C#N)=C(N)Oc1c2sc2nc(C)cc(C)c12,2.3%,50.1µM*,-1.6%[57.1 µM],-0.4%[57.1 µM],0.6%,1.5%
C=CCNC(=S)NS(=O)(=O)c1cccs1,-5.3%,22.4µM*,-9.0%[57.1 µM],9.2%[57.1 µM],-0.2%,-15.0%
Cc1ccn2c(NC3CCCCC3)c(-c3ccc(SC4CCCCC4)cc3)nc2c1,-16.1%,/,/,/,/,/
Cc1ccc(CN(C)C(=O)c2cccc(S(=O)(=O)N3CCCC3)c2)o1,9.4%,/,39.8µM*,14.7%,-2.6%,-19.8%
Cc1cccc(CS(=O)(=O)c2cn(CC(=O)N3CCOCC3)c3ccccc23)c1,-4.3%,50.1µM*,-3.5%,-6.8%,-3.3%,-23.5%
CCCc1cc(C(N)=O)c(NC(=O)c2cc(C)on2)s1,4.5%,31.6µM*,-0.2%,2.4%,-2.3%,-17.2%
COC(=O)C1CCN(C(=O)COC(=O)c2oc3ccccc3c2C)CC1,-8.5%,/,-0.4%[57.1 µM],-1.6%[57.1 µM],2.7%,8.4%
CC(=O)N[C@@H](CSC/C=C(\C)CC/C=C(\C)CC/C=C(\C)CCC=C(C)C)C(=O)O,/,15.4%,/,/,?,35.5µM*!
CCN1CCC2(CC1)N=C(c1ccc(F)cc1)C(=S)N2C(=O)c1ccc(C(C)(C)C)cc1,5.5%,?,-22.8%[57.1 µM],3.6%[57.1 µM],-11.1%,79.4µM*
COc1ccc(N2C(=O)[C@H]3CCC=C[C@H]3[C@@H]2c2ccccc2Br)cc1,0.3%,-32.3%,-35.5%,-4.5%,-9.0%,?
CC(C)[C@H](NC(=O)N1CCn2c1nc1ccccc12)C(=O)NCc1ccco1,-6.4%,20.8%,11.8%,0.8%,-0.5%,7.1%
O=C1/C(=C/c2ccccn2)SC(=S)N1CCc1ccccc1,1.7%,28.0%,20.6%,-4.8%,0.5%,-3.5%
N=C(N)SCc1ncccc1O,-12.9%,-22.8%,31.6µM*,-4.9%,-1.0%,-8.2%
O=C(CC1C(=O)NCCN1C(=O)c1ccc(Cl)cc1)Nc1ccc(F)cc1 (stereo not drawn),2.9%,23.6%,-14.7%,-10.6%,-2.2%,2.3%
CC(=O)NC(=S)Nc1sc2c(c1C#N)CCCCC2,-10.3%,50.1µM*,2.8%[57.1 µM],-8.1%[57.1 µM],0.6%,-12.3%
O=C(NC1CC(=O)N(c2ccccc2)C1)C(c1ccccc1)c1ccccc1 (stereo not drawn),0.9%,/,14.5%[57.1 µM],6.4%[57.1 µM],1.7%,16.3%
Nc1ccc(-c2nc3ccc(C(=O)O)cc3s2)cc1,-1.0%,56.2µM*,?,i,28.2µM*,0.7%
CN(C)c1nc(N2CCN(c3ccc(F)cc3)CC2)c(C#N)c(=O)o1,18.3%,-8.5%,22.0%,4.2%,?,-13.6%
CCS(=O)(=O)n1nc(-c2ccc(Cl)cc2)nc1SC,-2.2%,56.2µM*,-5.0%,-7.9%,-7.5%,9.7%
O=C1c2oc3ccccc3c(=O)c2C(c2cccs2)N1CCCN1CCOCC1 (stereo not drawn),-2.0%,?,39.8µM*,-7.5%,-3.0%,-13.9%
COC(=O)CNC(=O)C1Cc2ccccc2CN1S(=O)(=O)c1cccs1 (stereo not drawn),-4.0%,8.9%,10.3%,2.4%,-1.5%,-7.3%
COc1ccc(NC(=O)CN(C)CC(=O)c2[nH]c(C)c(C(C)=O)c2C)cc1,-0.3%,/,-14.6%,-1.2%,1.1%,2.6%
Cc1ccc2cc(CN(Cc3ccc4c(c3)OCO4)Cc3nnnn3Cc3ccco3)c(=O)[nH]c2c1,-0.1%,25.1µM*,-7.4%,5.5%,-23.8%,-21.2%
O=C(O)CSc1nnc(CNc2cccc(C(F)(F)F)c2)n1Cc1ccco1,-21.2%,39.8µM*,-25.8%,5.7%,-1.1%,-26.3%
CC(=O)c1cccc(-c2ccc3c(c2)C(C)(Cc2ccccc2F)C(=O)N3)c1 (stereo not drawn),0.6%,/,/,/,/,/
SMILES,GLS inh,Sfp inh,rTrxR1 inhibitor,TrxR1 substrate,GCN5L2 inh,VDR inhibitor
CCCc1nnc(NC(=O)CC(=O)Nc2ccccc2C(=O)O)s1,1.0%,-5.6%,-6.9%,-3.3%,2.9%,4.4%
CCOC(=O)CCC(=O)NCc1ccc2c(c1)cc(C)n2C,4.5%,79.4µM*,3.7%,1.4%,41.2%,11.6%
CC(/C=C1\SC(=S)N(C(C(=O)O)c2ccccc2)C1=O)=C\c1ccccc1 (stereo not drawn),26.2%,-11.7%,2.9%[57.1 µM],4.6%[57.1 µM],?,-16.6%
CC(=O)OCCNc1cc(SCc2ccco2)c2nonc2c1[N+](=O)[O-],1.5%,44.7µM*,22.4µM*,-9.3%,-2.4%,-27.2%
CCOC(=O)C(CC)Sc1nc2c(c(=O)[nH]c(=O)n2C)n1C/C=C(/C)Cl (stereo not drawn),?,14.1µM*,18.4%[57.1 µM],-5.7%[57.1 µM],-5.0%,31.6µM*
COCCCNC1=C(C#N)C(=O)NC(c2cccc([N+](=O)[O-])c2)S1 (stereo not drawn),5.0%,/,/,/,/,/
CC(=O)Nc1ccc(S(=O)(=O)N2CCC3(CC2)OCCO3)cc1,-3.0%,12.0%,10.3%,4.0%,-2.9%,4.7%
CC(NC(=O)N1CCOCC1)c1ccccc1 (stereo not drawn),-11.5%,26.2%,21.5%,5.6%,-1.8%,8.2%
Cc1ccc(N(CC(O)COCc2ccco2)S(=O)(=O)c2ccc(C)cc2)cc1 (stereo not drawn),0.9%,?,7.08µM*,4.5%,-15.3%,?
C=CCn1c(=O)c(C(=O)Nc2ccc(C)cn2)c(O)c2ccccc21,0.7%,16.2%,20.6%[2.29 µM],2.8%[2.29 µM],0.2%,-2.7%
Brc1cc(Br)c2nc(-c3ccc(N4CCOCC4)cc3)ccc2c1,0.4%,-4.4%,4.9%,7.6%,-0.4%,-10.7%
CN(Cc1cc(Cl)cc(Cl)c1)CC(C(=O)c1ccccc1)c1ccccc1 (stereo not drawn),0.1%,/,-19.0%,-14.2%,/,-18.6%
O=C1[C@H]2CCC=C[C@H]2[C@H](c2ccccc2Br)N1Cc1ccccc1,-1.4%,-16.3%,-21.3%,-8.0%,-1.5%,56.2µM*
Cc1ccc(/C=C/c2nc3ccccc3s2)s1,3.4%,-7.2%,-26.7%,-9.9%,-9.2%,8.4%
COc1ccc(CCN(C(=O)c2snc(C(N)=O)c2N)C(C)C(=O)NC2CCCCC2)cc1OC (stereo not drawn),0.8%,10.7%,20.5%[57.1 µM],-14.9%[57.1 µM],-3.9%,13.9%
CC(=O)N1CCC(N(CCN2CCOCC2)C(=S)Nc2ccc(C)cc2)CC1,12.1%,50.1µM*,2.7%,6.2%,-5.2%,9.8%
CN(C)CCCN(C(=O)c1ccc(C(=O)c2ccccc2)cc1)c1nc2c(F)cccc2s1,17.4%,-17.8%,21.1%,-2.8%,-20.9%,-9.1%
